RORg inh: inhibitors of mouse ROR gamma transcriptional activity; P51450; Drosophila S2 Gal4-RORgamma UAS-luciferase reporter, 20 h; Potency, µM (doses to about 53.6 µM), hits mostly inhibitors; 310,000 tested, 5.4% active; AID 2551; also: nearly all actives have a fitted effect of over 60% in size
Target sequence (P51450 whole entry, looked up, the tested form may be a part): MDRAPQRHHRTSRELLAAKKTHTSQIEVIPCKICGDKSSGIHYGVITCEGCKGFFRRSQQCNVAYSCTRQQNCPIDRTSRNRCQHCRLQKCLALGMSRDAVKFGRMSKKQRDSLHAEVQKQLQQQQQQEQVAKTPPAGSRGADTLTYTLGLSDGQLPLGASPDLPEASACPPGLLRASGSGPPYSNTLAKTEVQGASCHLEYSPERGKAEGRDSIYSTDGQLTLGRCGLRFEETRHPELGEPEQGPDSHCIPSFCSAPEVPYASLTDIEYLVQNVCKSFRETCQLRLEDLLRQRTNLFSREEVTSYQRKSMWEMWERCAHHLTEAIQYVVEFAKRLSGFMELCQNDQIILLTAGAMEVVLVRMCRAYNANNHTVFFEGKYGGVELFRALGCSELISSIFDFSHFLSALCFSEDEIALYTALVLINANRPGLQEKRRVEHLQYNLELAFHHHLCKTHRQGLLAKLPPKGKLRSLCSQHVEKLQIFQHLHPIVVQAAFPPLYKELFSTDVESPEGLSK
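Stably transfected Drosophila Schneider cells are the test system, with ROR gamma fused to Gal4 and luciferase under UAS control; luminescence is read after 20 hr of 700 uM copper sulfate induction at ambient temperature.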
LDHA block: LDHA (human) enzyme inhibition; P00338; purified LDHA, NADH/diaphorase-resazurin fluorescence; stronger effect = lower value; activity change, % (values are at about 110 or 230 µM); 480,000 tested, 0.15% active; AID 1347041; in the data active = activity change below about -30%; inconclusive = mostly about -25% to -30%
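Enzyme activity of human lactate dehydrogenase 5 (2 nM; 0.06 mM NADH, 0.2 mM pyruvate, 5 min, RT) is measured via a resazurin/diaphorase fluorescence readout of residual NADH.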
TDP1 cell noCPT: qHTS for Inhibitors of human tyrosyl-DNA phosphodiesterase 1 (TDP1): qHTS in cells in absence of CPT | 420,000 tested, 15% active | Potency, µM (series often up to 46.2 µM), usual class: inhibitors | DT40 Tdp1-/- hTDP1 cells, no CPT, ATP luminescence, 48 h; also: nearly all actives have a fitted effect of over 55% in size
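Readout: luminescence from CellTiter-Glo after 30 min in the dark at RT. Cells: DT40 Tdp1-/- with stable hTDP1, 400/well. Exposure: compounds alone, ≥48 hr, 37 °C.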
TDP1 cell CPT: growth inhibition of DT40 Tdp1-/-;hTDP1 cells with camptothecin (screen for TDP1 inhibitors) | chicken DT40 Tdp1-/-;hTDP1 cells + 20 nM CPT, ATP luminescence, 48 h | Potency, µM (titrated, usually from 46.2 µM), hits mostly inhibitors | 420,000 tested, 12% active | AID 686979; also: nearly all actives have a fitted effect of over 55% in size
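Cell growth measured by CellTiter-Glo luminescence after a minimum 48 h, 37 C compound exposure with 20 nM CPT in Tdp1-knockout DT40 cells stably expressing hTDP1, seeded 400/well; qHTS titration format.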
VP16 counter: counter-screen for ROR gamma inhibitors: Gal4-VP16 reporter; Drosophila S2 Gal4-VP16 UAS-luciferase, luminescence, 20 h; Potency, µM (doses to about 53.6 µM), usual class: inhibitors; 310,000 tested, 3.5% active; AID 2546;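 also: Gal4-VP16 expression switched on by copper sulfate through the metallothionein promoter; nearly all actives have a fitted effect of over 50% in size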
IL-1B inflam inh: inflammasome signaling inhibition, IL-1 beta readout. 360,000 tested, 4.7% active. THP-1 LPS/ATP IL-1B secretion, AlphaLISA, 16 h; stronger effect = lower value. activity change, % at 57.5 µM. AID 743279; in the data active = activity change below about -50%; inconclusive = mostly about -30% to -49%
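THP-1 cells pretreated 1 hr with compounds (up to 57.5 uM final), then stimulated with LPS (250 ng/mL final) plus ATP (1.25 mM final); secreted IL-1B measured by AlphaLISA after 16 hr, decreased signal indicating inhibition.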
Each line names hits and unclear results; the compound was inactive in the other large screens. Sampled rows, rich in hits. Any-hit rate of the full collection: about 18%. Unless noted, calls follow the shape of the dose curve; as a rule, active = well fitted curve in the direction sought with a large enough effect; inconclusive = small, poorly fitted or top-dose-only effect, or another doubt; inactive = no such curve, though single readings can be large; an effect the other way counts as inactive or inconclusive.

CCc1nn(C(CC)C(=O)NCc2cccc(OC)c2OC)c(=O)c2cc3occc3n12 (stereo not given)	RORg inh inconclusive, TDP1 cell noCPT 18.4µM, TDP1 cell CPT 20.6µM
COCC1CCN(C(=O)c2cc(COc3ccc4ncccc4c3)on2)CC1	RORg inh inconclusive, TDP1 cell noCPT 8.2µM, TDP1 cell CPT 3.66µM, VP16 counter 6.31µM
Cc1ccccc1-c1noc(COc2ccc3c(C)cc(=O)oc3c2)n1	none (no result: RORg inh, TDP1 cell noCPT, TDP1 cell CPT, VP16 counter, IL-1B inflam inh)
CCCc1nnc(NC(=O)c2cc(=O)c3cc(CC)ccc3o2)s1	none (no result: RORg inh, TDP1 cell noCPT, TDP1 cell CPT, VP16 counter, IL-1B inflam inh)
O=C1CSc2ccc(C(=O)Nc3ccc(Oc4ccccc4)cc3)cc2N1	none (no result: RORg inh, TDP1 cell noCPT, TDP1 cell CPT, VP16 counter, IL-1B inflam inh)
O=C(NCCc1ccc(Cl)cc1)c1nnc(Cc2ccc(Cl)cc2)o1	none
CN(Cc1ccccc1F)C(C(=O)NC1CC1)c1ccccc1 (stereo not given)	none (no result: RORg inh, TDP1 cell noCPT, TDP1 cell CPT, VP16 counter, IL-1B inflam inh)
O=C(NCC(c1ccco1)N1CCCCC1)c1ccc([N+](=O)[O-])s1 (stereo not given)	TDP1 cell noCPT 23µM, TDP1 cell CPT 18µM (no result: RORg inh, VP16 counter)
CCOC(=O)c1cnc(SCC(=O)Nc2cc(OC)cc(OC)c2)nc1N	TDP1 cell noCPT 8.2µM, TDP1 cell CPT 8.2µM
COc1ccc(CNc2ncnc3cc(OC)c(OC)cc23)cc1OC	none
CCCCCCSc1cc(-c2nc3ccc(Cl)cn3c2NC2CCCCC2)ccc1OC	TDP1 cell noCPT 16.4µM, TDP1 cell CPT inconclusive (no result: RORg inh, VP16 counter)
Cc1cc(C(=O)Nc2cccc(-c3nc4ccccc4o3)c2)ccc1[N+](=O)[O-]	none (no result: RORg inh, TDP1 cell noCPT, TDP1 cell CPT, VP16 counter, IL-1B inflam inh)
Cc1nnc2c(NC(C)C)nc3ccccc3n12	RORg inh inconclusive, TDP1 cell noCPT inconclusive, TDP1 cell CPT inconclusive
CC[N+](C)(C)c1ccc(/C=C/c2ccnc3ccccc23)cc1	TDP1 cell noCPT 0.11µM, TDP1 cell CPT 0.079µM (no result: RORg inh, LDHA block, VP16 counter, IL-1B inflam inh)
CC(C)(C)c1ccc(C2=CC(c3ccccc3F)n3ncnc3N2)cc1 (stereo not given)	none (no result: RORg inh, VP16 counter)
CC(=O)c1ccc(C(C)(C)C)cc1NC(=O)c1ccccc1	none (no result: RORg inh, TDP1 cell noCPT, TDP1 cell CPT, VP16 counter, IL-1B inflam inh)
CC(C)CC(=O)NC(=S)NNC(=O)c1ccc([N+](=O)[O-])cc1	RORg inh 3.98µM, TDP1 cell noCPT 14.6µM, TDP1 cell CPT 18.4µM, VP16 counter 5.62µM
Cc1c2ccccc2nc2c(F)c(NCCO)c(F)c(F)c12	TDP1 cell noCPT inconclusive, TDP1 cell CPT inconclusive, IL-1B inflam inh -87
Cn1ccc2cc(S(=O)(=O)N3CCC(C(=O)N4CCC5(CC4)OCCO5)CC3)ccc21	none (no result: RORg inh, TDP1 cell noCPT, TDP1 cell CPT, VP16 counter, IL-1B inflam inh)
O=C1c2cc(Cl)ccc2-c2c(O)cc(Cl)cc21	TDP1 cell noCPT 15µM, TDP1 cell CPT inconclusive, IL-1B inflam inh -74 (no result: RORg inh, VP16 counter)
COc1cccc(NC(=S)N(Cc2ccccn2)Cc2ccccc2Cl)c1	RORg inh 6.31µM, TDP1 cell CPT inconclusive, VP16 counter inconclusive, IL-1B inflam inh inconclusive
Cc1noc(C)c1-c1cc(NCc2ccccc2)ncn1	TDP1 cell noCPT 23µM, TDP1 cell CPT inconclusive (no result: LDHA block, IL-1B inflam inh)
Cc1oc(-c2ccccc2F)nc1CN1CCC(C(=O)NCCC2=CCCCC2)CC1	TDP1 cell noCPT 23µM, TDP1 cell CPT inconclusive
CC1CCc2noc(NC(=O)COc3ccccc3)c2C1 (stereo not given)	none (no result: RORg inh, TDP1 cell noCPT, TDP1 cell CPT, VP16 counter, IL-1B inflam inh)
Cn1c(=O)c2c(SCC(=O)Nc3ccccc3F)nc(C3CC3)nc2n(C)c1=O	TDP1 cell noCPT inconclusive, TDP1 cell CPT inconclusive
COC(=O)c1cc(OC)ccc1OCC(=O)NCC(F)(F)F	none (no result: RORg inh, TDP1 cell noCPT, TDP1 cell CPT, VP16 counter, IL-1B inflam inh)
Cc1ccc(S(=O)(=O)NCCc2ccncc2)cc1	TDP1 cell CPT inconclusive
Cn1c(-c2ccc3nc(N)sc3c2)nc2cc(N)ccc21	TDP1 cell noCPT 23.1µM, TDP1 cell CPT inconclusive, VP16 counter inconclusive
CCCCOC(=O)c1ccc(NC(=S)NC(=O)c2c(Cl)cnn2CC)cc1	RORg inh 7.1µM, TDP1 cell noCPT inconclusive, TDP1 cell CPT inconclusive, VP16 counter 18µM
CC(C)(C)c1ccc(C(=O)N2CCOC23CCCCC3)cc1	TDP1 cell noCPT 13µM, TDP1 cell CPT 14.6µM (no result: RORg inh, VP16 counter)
CCCCOC(=O)c1ccc(NC(C)=O)cc1	none
CCOC(=O)c1c(CN2CCCCC2C)oc2ccc(OC)cc12 (stereo not given)	TDP1 cell noCPT inconclusive, TDP1 cell CPT 20.6µM
O=C(C[C@H]1C(=O)N(Cc2ccccc2)C[C@@H]1Cc1ccccc1)Nc1ccccc1	TDP1 cell noCPT 11.2µM, TDP1 cell CPT 12.6µM
Cc1ccc(-c2nc(Nc3ccc(C(=O)O)cc3)c3ccccc3n2)cc1	none (no result: RORg inh, TDP1 cell noCPT, TDP1 cell CPT, VP16 counter, IL-1B inflam inh)
CCNc1nc(-c2ccc(NC(C)=O)cc2)cs1	none (no result: RORg inh, TDP1 cell noCPT, TDP1 cell CPT, VP16 counter, IL-1B inflam inh)
O=C(CSc1nnnn1C1CC2CCC1C2)Nc1ccnc2ccccc12 (stereo not given)	RORg inh inconclusive, TDP1 cell noCPT 0.164µM, TDP1 cell CPT 0.164µM, VP16 counter 0.0022µM
COCCNC(=O)C1(C)Cc2c(-c3cccc(C(N)=O)c3)ccnc2O1 (stereo not given)	TDP1 cell CPT inconclusive (no result: RORg inh, VP16 counter)
CC(=O)c1ccccc1NC(=O)COc1ccc(N(C)S(=O)(=O)c2ccc(C)c(C)c2)cc1	TDP1 cell noCPT 12µM, TDP1 cell CPT 21µM (no result: RORg inh, VP16 counter)
Cc1ccc(C)c(NC(=S)N2CCN(c3cccc(C(F)(F)F)c3)CC2)c1	RORg inh 4.5µM, TDP1 cell CPT inconclusive, VP16 counter 11µM
Cc1ccc(NC(=O)Nc2c(C)n(C)n(-c3ccccc3)c2=O)cc1	none
OCCNc1c2ccccc2nc2c(F)c(F)c(F)c(F)c12	RORg inh 10µM, TDP1 cell noCPT 2.3µM, TDP1 cell CPT 2.1µM, VP16 counter 7.9µM, IL-1B inflam inh -93
CSc1cccc(N2C(=O)N(CC(=O)NCc3ccccc3Cl)c3ccccc3S2(=O)=O)c1	TDP1 cell noCPT 16.4µM, TDP1 cell CPT inconclusive (no result: RORg inh, VP16 counter, IL-1B inflam inh)
